# This is a sample that favours compounds with a hit; in the whole collection about 19% have one here.
# Pf growth 96h: P. falciparum growth inhibition at 96 hour, primary screen for plastid delayed-death inhibitors; P. falciparum luciferase reporter growth, 96 h; 320,000 tested, 6.9% active; Potency, µM (doses to about 28.7 µM), inactives show at the top dose activity change, negative = inhibition, usual class: inhibitors; note: potency is the fitted concentration of half-maximal effect; % is set by controls: 0 for no effect and ±100 for the full control effect
#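 Cell-based qHTS: luciferase-tagged P. falciparum in erythrocytes (2% hematocrit, 0.05% parasitemia final) incubated with compounds for 96 hours, 37 C, 5% CO2; luciferase detection reagent then added and luminescence measured.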
# Shiga inhibitor: inhibitors of Shiga toxin in Vero cells; AID 2315; 290,000 tested, 9.2% active; inhibition, % at 38.7 µM; Vero cells, Shiga toxin protein synthesis inhibition reporter; in the data active = inhibition mostly above about 28%, no sharp cut-off; inactive = mostly below about 43%; note: 0% is about no effect
# Pf growth 48h: P. falciparum growth inhibition at 48 hours (one generation). P. falciparum luciferase growth in erythrocytes, 48 h. Potency, µM (series often up to 28.7 µM), for inactives: top-dose activity change, negative = inhibition, most hits filed as inhibitors. 310,000 tested, 5.9% active; note: potency is the fitted concentration of half-maximal effect; % is set by controls: 0 for no effect and ±100 for the full control effect
#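 Here the parasites carry a stable luciferase gene and grow inside erythrocytes in Albumax-based RPMI medium with compound for one erythrocytic cycle. Activity is scored as loss of luminescent signal.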
# Lassa entry inh: inhibitors of Lassa virus binding or cell entry | Lassa virus pseudotype entry inhibition, cell reporter | Potency, µM (titrated, usually from 37.9 µM), for the others: at the highest dose activity change, negative = inhibition, most hits filed as inhibitors | 300,000 tested, 1.2% active; calls by dose curve; tested in HEK293 cells; note: potency is the fitted concentration of half-maximal effect; % is set by controls: 0 for no effect and ±100 for the full control effect; nearly all actives have a fitted effect of over 50% in size
# CHX counter: affects cycloheximide protein synthesis inhibition readout, counter-screen | cell reporter, cycloheximide protein synthesis inhibition counterscreen | max response, % | 300,000 tested, 12% active | AID 2314; in the data active = max response mostly above about 13%, no sharp cut-off; inactive = mostly below about 14%; note: read at 38.3 µM for the half of the compounds with a filed dose; 0% is about no effect
# MARV entry inh: Marburg virus entry inhibition; 300,000 tested, 1.8% active; Potency, µM (doses to about 37.8 µM), for the others: top-dose activity change, negative = inhibition, hits mostly inhibitors; AID 540276; Marburg virus pseudotyped entry inhibition, cell reporter; calls by dose curve; tested in HEK293 cells; note: potency is the fitted concentration of half-maximal effect; % is set by controls: 0 for no effect and ±100 for the full control effect
# Numbers without * were called inactive; ? = inconclusive; nt = not tested or not shown; + = active, no number; ! = not confirmed by another sample; [ ] = another dose, or the depositor's remark. Unless noted, calls come from the whole dose curve; as a rule, active = well fitted inhibition curve with a large enough effect; inconclusive = small, poorly fitted or top-dose-only effect, or another doubt; inactive = no such curve, though single readings can be large or run the other way.
SMILES,Pf growth 96h,Shiga inhibitor,Pf growth 48h,Lassa entry inh,CHX counter,MARV entry inh
COc1ccc(CC(=O)NNC(=S)Nc2ccccc2)cc1Br,18.6%,-2.8,30.8%,1.8%,-4.7,11.6%
N#Cc1c(-c2ccc(F)cc2)ccnc1N1CCOCC1,?,26.5,?,-10.6%[46.1 µM],18.5*,?
COc1cccc(NC(=O)CN2C=NS(=O)(=O)c3ccccc32)c1,nt,nt,nt,16.6%[46.1 µM],nt,nt
CCOC(=O)N1CCN(C(=O)C2CCN(S(=O)(=O)CC)CC2)CC1,1.65µM*,-18.8,2.0%,16.9%,-1.4,6.3%
CCOc1ccccc1NC(=O)C(OC(=O)c1ccc(NC(=O)CC#N)cc1)c1ccccc1 (configuration not stated),2.33µM*,nt,5.22µM*,-9.2%,nt,7.3%[46.1 µM]
CSc1cccc(NC(=O)c2ccccc2N(C)S(C)(=O)=O)c1,-7.8%,-11.0,nt,-18.0%,-4.6,1.1%
CC1CN(c2nc3c(c(=O)n(Cc4ccc(Cl)cc4)c(=O)n3C)n2C)CC(C)O1 (configuration not stated),2.33µM*,-4.2,5.86µM*,-15.7%,-1.3,?
CCOc1ccc(C2C(=O)N(C3CCCCCC3)CC(=O)N2CCc2ccc(OC)c(OC)c2)cc1OC (configuration not stated),nt,nt,nt,12.6%[46.1 µM],nt,nt
CC(C)(C)NC(=O)CCN(/N=C/c1ccncc1)C1=NS(=O)(=O)c2ccccc21,-4.5%,-1.6,?,-2.3%[46.1 µM],-0.3,?
c1cc(CNC23CC4CC(CC(C4)C2)C3)ccn1,1.85µM*,12.3,11.9%,nt,7.8,9.5%[46.1 µM]
Cc1cc(OCC(=O)NCC(c2cccs2)N2CCOCC2)ccc1C(C)C (configuration not stated),13.1µM*,nt,?,?,nt,?
Cc1ccc(C)c(S(=O)(=O)NC2CCS(=O)(=O)C2)c1 (configuration not stated),-23.7%,nt,18.4%,nt,nt,nt
Cc1nn(C)c(Cl)c1NC(=O)OCc1ccc(F)cc1,4.2%,54.5,5.7%,-15.6%,-2.9,-4.8%
Clc1ccc(-c2nc3ccc(Cl)cn3c2CN2CCCCC2)cc1,?,32.0,9.0%,-6.4%[46.1 µM],17.1,?
CC1CCC2[C@@H](C)C(=O)OC3O[C@]4(C)CCC1C32OO4 (some centres not stated),nt,nt,nt,-14.1%,nt,-6.6%
CCn1c(=O)c2ccccc2n(Cc2cccc([N+](=O)[O-])c2)c1=O,3.5%,-5.8,6.4%,-4.3%[46.1 µM],0.3,2.8%[46.1 µM]
Cc1cc(OCCN2CC2)c2ccccc2n1,10.4µM*,-6.9,13.1µM*,nt,0.9,nt
CN1CCC(CO)(Cc2ccccc2)CC1,3.7µM*,-9.2,35.1%,nt,-3.9,nt
Cc1ccccc1NC(=O)CN1C(=O)S/C(=C\c2ccc(-c3cc(C(=O)O)ccc3C)o2)C1=O,18.3%,-12.6,9.0%,-16.3%,-3.7,0.1%[46.1 µM]
Cc1cccc(N2CCN(C(=O)CCCOc3ccccc3)CC2)c1C,7.7%,134.5*,128.6%,1.8%,63.6*,-30.7%
O=C(c1ccc2c(=O)n(Cc3ccccc3Cl)c(=S)[nH]c2c1)N1CCCC1,-6.8%,-7.8,?,23.6%[46.1 µM],-0.5,-8.6%[46.1 µM]
CC(=O)Nc1ccc(Sc2ncccc2C(=O)Nc2ccc(OC(F)(F)F)cc2)cn1,?,-4.3,13.1µM*,-5.2%,-0.6,-1.1%
C/C(CC(=O)Nc1cc(Cl)ccc1Cl)=N\NC(N)=S,?,-6.1,?,?,-3.5,?
COc1cccc(NC(=O)c2nc3nc(C)cc(C(F)F)n3n2)c1,?,16.1,29.2%,nt,-2.6,nt
N#Cc1c(N2CCN(C(=O)c3ccccc3)CC2)nc(-c2ccccc2)c2c1CCCC2,13.1µM*,-7.5,nt,?,-1.2,?
SMILES,Pf growth 96h,Shiga inhibitor,Pf growth 48h,Lassa entry inh,CHX counter,MARV entry inh
CC1=NN(c2ccc(C(=O)O)cc2)C(=O)/C1=C\c1ccc(OC(=O)c2cccs2)cc1,5.2%,38.9,92.4%,7.0%,16.4*,27.7%[46.1 µM]
COc1ccccc1/C=C(\C#N)C(=O)NCC1CCCO1 (configuration not stated),nt,nt,nt,6.2%[46.1 µM],nt,nt
COc1ccccc1NC(=O)COc1ccc(Br)cc1CNC1CCCC1,7.2%,-9.2,11.7µM*,nt,-1.7,5.62µM*
Cc1nn(Cc2ccc(Cl)c(Cl)c2)c(C)c1NC(=O)c1cc(-c2ccco2)on1,58.1%,7.0,?,?,3.1,?
COc1ccccc1/C=C/C(=O)Nc1cccnc1Cl,47.4%,50.9*,40.9%,nt,30.1*,nt
Cc1cc(C)cc(C(=O)NCC(=O)N2CCN(C(c3ccccc3)c3ccccc3)CC2)c1,22.4%,-4.3,9.1%,-20.0%[46.1 µM],-3.8,12.6µM*
O=C(CSc1ccccn1)Nc1ccc(Br)cn1,11.5%,66.9,42.2%,10.8%,21.2*,?
Cc1ccc(NC(=O)CCNC(=O)c2ccccc2Cl)nc1,?,13.6,6.3%,6.8%,4.6,-0.9%
COc1ccc(NC(=S)NC(NC(=O)C(C)C)C(Cl)(Cl)Cl)c([N+](=O)[O-])c1 (configuration not stated),50.4%,-2.7,2.62µM*,-8.7%,5.4,?
CC(=O)c1ccc(N2CCN(C(=O)c3cccs3)CC2)c(F)c1,?,16.3,?,nt,16.0*,nt
O=C(NCCc1ccc(Cl)cc1)Nc1ccc(Cl)cc1,-15.6%,43.5*,-0.6%,nt,12.8,nt
CCCCC(=O)NC(=S)NNS(=O)(=O)c1ccccc1,-95.9%,-7.7,-0.2%,19.9%,-3.0,?
Cc1[nH]n(-c2ccccc2)c(=O)c1C=Nc1cccc2cccnc12,34.9%,9.6,?,?,1.2,8.91µM*
Clc1ccc(-n2nnnc2-c2cnc3ccc(Cl)cc3c2-c2ccccc2)cc1,11.7µM*,-4.9,13.1µM*,4.9%[46.1 µM],3.3,?
COc1ccc(S(=O)(=O)N2c3ccccc3OCC2c2ccccc2)cc1 (configuration not stated),?,-0.7,13.1µM*,-22.7%,4.2,?
CCOC(=O)/C(C#N)=C\c1cc(C)n(-c2ccccc2)c1C,312.9%,82.1*,110.5%,?,55.1*,?
COc1ccc(CN(C(=O)c2cccs2)C(C(=O)NC2CCCCC2)c2ccc3ncccc3c2)cc1 (configuration not stated),10.4µM*,-2.9,?,-2.6%,-1.6,2.3%
O=C(N/N=C/c1cccc([N+](=O)[O-])c1)c1cnccn1,-12.6%,+,17.0%,?,15.6,-4.5%
O=C(Cn1cnc2c(nnn2Cc2ccc(F)cc2)c1=O)NCc1ccco1,?,12.1,-7.0%,-17.0%,-1.6,-15.8%
CCc1ccccc1N(CC(=O)NCC1CCCO1)C(=O)CCC(=O)Nc1cc(C)on1 (configuration not stated),-0.4%,-5.2,-3.4%,7.2%,-7.3,-7.7%[46.1 µM]
Cc1ccc(C2C(C(=O)c3cc4ccccc4o3)=C(O)C(=O)N2CCN2CCOCC2)o1 (configuration not stated),3.5%,53.6*,2.6%,15.3%,24.3*,29.1%
O=C(NC(=S)N1CCN(Cc2ccc3c(c2)OCO3)CC1)c1cccc(Br)c1,-73.3%,-7.8,?,0.0%,-1.4,7.7%
O=C(NCc1csc2ccccc12)Nc1cc(Cl)cc(Cl)c1,?,43.5,?,-19.0%,-1.6,?
O=C(CSc1nnnn1-c1ccc2c(c1)OCCO2)OC1CCCCC1,?,102.4*,17.5%,4.8%,33.8*,14.8%
O=C(CC1S/C(=N\S(=O)(=O)c2ccc(F)cc2)N(c2ccccc2)C1=O)Nc1ccccc1 (configuration not stated),38.3%,9.6,-7.6%,15.8%,-2.4,-12.6%
COc1cccc(NC(=O)c2c(N3CCCC3=O)c3cc(C)ccc3n2C)c1,nt,nt,nt,14.5%[46.1 µM],nt,nt
Ic1ccc(N2CCN(Cc3c[nH]c4ncccc34)CC2)cc1,?,nt,?,?,nt,11.2µM*

# Screening results deposited in PubChem by National Center for Advancing Translational Sciences (NCATS).
